Assays:
Test in all cases: log2 ratio of Biotin-Ahx-Ub-VS probe labelling (fragment/DMSO); higher = less target engagement (more negative = stronger competition), active = hit call of the paper (q ≤ 0.05, log2 ratio ≤ -1)
Details in all cases: compound concentration: 200 uM; treatment time: 3 h
[1] = target: T1, OTUD6B (UniProt Q8N6M0)
T1 sequence (whole entry): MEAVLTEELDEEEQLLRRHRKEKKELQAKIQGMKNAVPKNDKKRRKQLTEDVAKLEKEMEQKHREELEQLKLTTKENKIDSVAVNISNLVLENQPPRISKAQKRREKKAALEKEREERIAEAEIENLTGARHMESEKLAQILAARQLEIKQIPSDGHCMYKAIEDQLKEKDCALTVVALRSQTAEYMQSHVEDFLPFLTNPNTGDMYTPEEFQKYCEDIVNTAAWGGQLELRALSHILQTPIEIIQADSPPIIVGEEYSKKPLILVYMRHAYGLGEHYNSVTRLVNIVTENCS
How it was run: (§1)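 Labelling with Biotin-Ahx-Ub-VS (0.5 µM final, 1 h) followed a 3 h triplicate treatment of HEK293T lysate (495 µg per sample, Tris/CHAPS/IGEPAL buffer with protease inhibitors) with fragment at 200 µM or vehicle. Labelled DUBs were NeutrAvidin-enriched, digested with LysC and trypsin, and run by diaPASEF LC-MS/MS. The values, average log2 fragment/vehicle ratios by unpaired t-test, come from global-median-normalised Spectronaut label-free quantities. Proteins with ≥2 unique peptides were used.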

[2] = target: T2, OTUD7B (UniProt Q6GQQ9)
T2 sequence (whole entry): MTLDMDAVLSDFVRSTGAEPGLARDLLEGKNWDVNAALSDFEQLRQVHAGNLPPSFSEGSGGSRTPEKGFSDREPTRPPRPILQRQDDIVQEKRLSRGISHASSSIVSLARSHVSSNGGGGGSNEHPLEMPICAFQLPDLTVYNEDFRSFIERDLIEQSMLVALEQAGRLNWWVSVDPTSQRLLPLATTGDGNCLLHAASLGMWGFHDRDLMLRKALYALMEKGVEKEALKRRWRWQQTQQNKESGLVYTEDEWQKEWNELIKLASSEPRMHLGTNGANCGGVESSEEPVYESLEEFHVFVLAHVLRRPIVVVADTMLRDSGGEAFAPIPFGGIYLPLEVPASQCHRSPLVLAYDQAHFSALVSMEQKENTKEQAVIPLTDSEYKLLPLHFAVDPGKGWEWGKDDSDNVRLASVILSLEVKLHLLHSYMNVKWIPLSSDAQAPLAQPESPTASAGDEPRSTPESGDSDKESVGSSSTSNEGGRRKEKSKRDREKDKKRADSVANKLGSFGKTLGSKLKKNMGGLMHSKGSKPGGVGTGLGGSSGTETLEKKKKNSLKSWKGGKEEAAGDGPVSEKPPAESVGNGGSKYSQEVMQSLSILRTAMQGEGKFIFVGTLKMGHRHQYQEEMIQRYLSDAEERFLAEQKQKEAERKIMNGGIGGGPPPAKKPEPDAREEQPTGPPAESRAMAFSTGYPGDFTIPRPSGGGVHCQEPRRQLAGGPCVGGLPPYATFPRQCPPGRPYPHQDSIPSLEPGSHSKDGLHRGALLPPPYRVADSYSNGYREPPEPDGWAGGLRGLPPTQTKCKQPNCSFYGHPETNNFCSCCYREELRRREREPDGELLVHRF
How it was run: as §1

[3] = target: PRPF8 (UniProt Q6P2Q9)
How it was run: as §1

[4] = target: T3, PSMD7 (UniProt P51665)
T3 sequence (whole entry): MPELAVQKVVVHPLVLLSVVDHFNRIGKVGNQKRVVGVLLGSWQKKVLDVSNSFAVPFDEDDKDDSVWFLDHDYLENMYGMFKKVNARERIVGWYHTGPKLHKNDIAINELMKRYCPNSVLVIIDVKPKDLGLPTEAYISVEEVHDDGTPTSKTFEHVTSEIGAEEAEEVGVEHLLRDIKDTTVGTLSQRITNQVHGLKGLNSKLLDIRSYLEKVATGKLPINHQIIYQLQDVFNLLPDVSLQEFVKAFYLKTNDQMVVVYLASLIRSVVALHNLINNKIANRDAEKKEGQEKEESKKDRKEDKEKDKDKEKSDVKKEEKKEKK
How it was run: as §1

[5] = target: UCHL1 (UniProt P09936)
How it was run: as §1

[6] = target: T4, UCHL3 (UniProt P15374)
T4 sequence (whole entry): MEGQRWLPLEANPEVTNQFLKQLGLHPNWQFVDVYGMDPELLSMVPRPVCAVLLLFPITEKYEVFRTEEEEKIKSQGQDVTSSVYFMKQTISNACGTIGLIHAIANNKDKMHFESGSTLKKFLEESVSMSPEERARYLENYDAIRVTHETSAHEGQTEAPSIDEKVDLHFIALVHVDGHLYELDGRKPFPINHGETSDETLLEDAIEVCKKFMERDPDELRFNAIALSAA
How it was run: as §1

[7] = target: T5, UCHL5 (UniProt Q9Y5K5)
T5 sequence (whole entry): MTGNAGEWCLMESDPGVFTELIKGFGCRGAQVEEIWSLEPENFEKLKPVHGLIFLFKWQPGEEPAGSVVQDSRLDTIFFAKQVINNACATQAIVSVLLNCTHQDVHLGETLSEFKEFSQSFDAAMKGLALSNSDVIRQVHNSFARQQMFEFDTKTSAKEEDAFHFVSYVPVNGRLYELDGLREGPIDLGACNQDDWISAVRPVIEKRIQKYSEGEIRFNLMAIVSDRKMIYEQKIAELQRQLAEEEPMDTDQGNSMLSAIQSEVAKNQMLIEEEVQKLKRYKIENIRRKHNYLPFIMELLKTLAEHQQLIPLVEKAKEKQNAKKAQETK
How it was run: as §1

[8] = target: USP10 (UniProt Q14694)
How it was run: as §1

[9] = target: T6, USP15 (UniProt Q9Y4E8)
T6 sequence (whole entry): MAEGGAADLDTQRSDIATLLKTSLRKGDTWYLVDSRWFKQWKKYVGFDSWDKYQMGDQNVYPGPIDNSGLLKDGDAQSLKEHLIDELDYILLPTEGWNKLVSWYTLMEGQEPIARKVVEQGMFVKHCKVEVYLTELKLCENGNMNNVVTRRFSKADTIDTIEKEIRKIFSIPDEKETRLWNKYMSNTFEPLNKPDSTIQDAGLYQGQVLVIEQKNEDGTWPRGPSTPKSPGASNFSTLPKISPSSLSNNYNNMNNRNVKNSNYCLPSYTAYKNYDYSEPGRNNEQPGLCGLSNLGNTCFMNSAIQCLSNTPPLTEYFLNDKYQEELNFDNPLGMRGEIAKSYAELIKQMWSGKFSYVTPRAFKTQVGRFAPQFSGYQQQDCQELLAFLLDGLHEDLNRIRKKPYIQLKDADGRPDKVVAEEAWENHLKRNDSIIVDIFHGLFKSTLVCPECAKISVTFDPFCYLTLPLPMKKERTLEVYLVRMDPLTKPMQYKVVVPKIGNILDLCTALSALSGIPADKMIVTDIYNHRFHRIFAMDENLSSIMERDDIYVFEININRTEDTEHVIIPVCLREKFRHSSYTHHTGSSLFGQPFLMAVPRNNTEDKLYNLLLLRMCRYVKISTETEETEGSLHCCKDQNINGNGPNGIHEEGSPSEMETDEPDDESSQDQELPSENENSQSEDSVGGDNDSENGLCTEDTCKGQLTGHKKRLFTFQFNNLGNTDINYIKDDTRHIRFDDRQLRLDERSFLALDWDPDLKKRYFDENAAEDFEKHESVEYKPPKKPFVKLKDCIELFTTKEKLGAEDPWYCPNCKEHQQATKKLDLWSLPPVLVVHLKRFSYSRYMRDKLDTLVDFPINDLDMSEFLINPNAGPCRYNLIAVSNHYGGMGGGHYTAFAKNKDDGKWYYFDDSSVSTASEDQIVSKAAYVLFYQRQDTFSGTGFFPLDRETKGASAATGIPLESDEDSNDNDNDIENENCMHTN
How it was run: as §1

[10] = target: USP16 (UniProt Q9Y5T5)
How it was run: as §1

Measured: log2 ratio of Biotin-Ahx-Ub-VS probe labelling

Chain of USP16 (Q9Y5T5 whole entry, looked up): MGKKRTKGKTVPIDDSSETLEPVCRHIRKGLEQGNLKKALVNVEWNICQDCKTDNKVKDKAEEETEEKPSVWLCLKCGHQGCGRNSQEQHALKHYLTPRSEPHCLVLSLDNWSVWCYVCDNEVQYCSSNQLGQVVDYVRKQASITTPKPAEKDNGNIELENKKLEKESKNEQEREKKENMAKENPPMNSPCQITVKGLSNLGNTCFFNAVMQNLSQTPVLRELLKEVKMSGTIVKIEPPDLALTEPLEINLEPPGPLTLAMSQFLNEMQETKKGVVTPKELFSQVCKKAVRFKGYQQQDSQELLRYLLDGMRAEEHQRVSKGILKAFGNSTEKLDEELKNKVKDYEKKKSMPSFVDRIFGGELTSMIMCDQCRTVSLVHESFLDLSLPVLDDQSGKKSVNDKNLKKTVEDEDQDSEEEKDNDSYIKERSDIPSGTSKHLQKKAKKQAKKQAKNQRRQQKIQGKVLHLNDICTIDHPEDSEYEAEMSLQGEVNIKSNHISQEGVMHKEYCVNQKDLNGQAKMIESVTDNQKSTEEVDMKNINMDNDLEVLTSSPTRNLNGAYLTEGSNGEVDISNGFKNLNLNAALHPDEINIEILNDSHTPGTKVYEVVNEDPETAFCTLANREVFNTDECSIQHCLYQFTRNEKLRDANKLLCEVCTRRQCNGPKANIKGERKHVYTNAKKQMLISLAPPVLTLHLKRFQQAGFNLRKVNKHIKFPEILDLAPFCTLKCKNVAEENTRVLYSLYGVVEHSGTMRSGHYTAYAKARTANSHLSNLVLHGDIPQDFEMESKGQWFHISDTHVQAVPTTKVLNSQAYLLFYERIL
Chain of UCHL1 (P09936 whole entry, looked up): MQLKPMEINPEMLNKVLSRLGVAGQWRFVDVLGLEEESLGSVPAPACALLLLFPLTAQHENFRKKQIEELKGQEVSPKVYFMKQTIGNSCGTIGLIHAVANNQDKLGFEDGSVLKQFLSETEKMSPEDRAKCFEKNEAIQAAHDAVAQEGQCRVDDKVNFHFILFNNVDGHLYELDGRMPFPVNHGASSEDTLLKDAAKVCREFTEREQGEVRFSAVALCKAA
Chain of USP10 (Q14694 whole entry): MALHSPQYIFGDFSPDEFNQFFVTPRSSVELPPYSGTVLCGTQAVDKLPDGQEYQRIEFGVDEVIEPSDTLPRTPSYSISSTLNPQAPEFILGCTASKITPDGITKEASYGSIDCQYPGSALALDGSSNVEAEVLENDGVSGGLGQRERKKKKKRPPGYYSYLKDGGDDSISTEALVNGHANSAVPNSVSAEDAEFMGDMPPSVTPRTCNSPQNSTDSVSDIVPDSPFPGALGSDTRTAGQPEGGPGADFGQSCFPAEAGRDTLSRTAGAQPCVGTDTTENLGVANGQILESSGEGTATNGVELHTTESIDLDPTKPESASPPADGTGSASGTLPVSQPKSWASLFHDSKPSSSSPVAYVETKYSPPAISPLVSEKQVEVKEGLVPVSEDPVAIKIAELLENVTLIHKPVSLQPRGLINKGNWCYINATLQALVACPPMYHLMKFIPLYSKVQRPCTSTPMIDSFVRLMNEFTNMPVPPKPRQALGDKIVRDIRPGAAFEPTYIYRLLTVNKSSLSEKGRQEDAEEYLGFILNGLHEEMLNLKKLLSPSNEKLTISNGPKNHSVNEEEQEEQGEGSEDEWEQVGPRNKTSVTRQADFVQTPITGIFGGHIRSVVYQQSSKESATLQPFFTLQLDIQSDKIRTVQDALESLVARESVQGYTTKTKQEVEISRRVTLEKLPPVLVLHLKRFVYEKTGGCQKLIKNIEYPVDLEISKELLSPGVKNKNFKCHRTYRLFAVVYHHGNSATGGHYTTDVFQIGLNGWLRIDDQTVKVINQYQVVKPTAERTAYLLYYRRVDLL

CCN(C(=O)CCl)C1CCCCC1
inactive: [1] -0.00402 | [2] -0.011 | [3] -0.0683 | [4] 0.00413 | [5] -0.999 | [6] 0.576 | [7] 0.0144 | [8] -0.185 | [9] -0.0855 | [10] 0.0695

From the supplement of paper PMC11732987, “Enantioselective OTUD7B fragment discovery through chemoproteomics screening and high-throughput optimisation” (Communications Chemistry, 2025)
